# Only a selection was taken, and hits are over-represented in it overall.
# Pf apPOL block: Pf-apPOL DNA polymerase inhibition | Recombinant Pf-apPOL, molecular beacon fluorescence, 1.5 h | inhibition, % at 10 µM | 210,000 compounds, 0.25% hits
# mHTT-CaM PPI inh: mHTT-calmodulin interaction abrogation. 190,000 compounds, 3.6% hits. AlphaScreen His-mHTT/GST-CaM binding, luminescence. AID 1671202. inhibition, % at 15 µM;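 also: 0% = both proteins with DMSO and 100% = one protein alone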
# The depositor's hits bear a star; x = no result shown; ! = not confirmed by another sample. Rule as the data show it: active = inhibition above about 50%; inactive = the rest.
SMILES,Pf apPOL block,mHTT-CaM PPI inh
Cc1cc2[nH]c(C(=O)Nc3ccccc3C)c(CN3CCCC3)c2s1,6.7,9.0
Cc1cc(N2CCCCC2)c(F)cc1[N+](=O)[O-],0.8,0.5
COc1ccc(N=Cc2[nH]c3ccc(Br)c(Cl)c3c2O)cc1,-11.0,19.0
CC(=O)N1CCc2[nH]c3ccc(C(=O)N(C)c4cccc(Cl)c4)cc3c2C1,-5.5,50.4*
COc1ccc2c(c1)C(C)=CC(C)(C)N2,-4.3,94.0*!
CC(O)(/C=C1\Oc2ccc([N+](=O)[O-])cc2C1N1CCOCC1)C1CC2C=CC1C2 (centres undefined),-8.6,18.0
Cc1cccc(CN2CCc3nc(N4CCCC4)ncc3C2)c1,8.5,83.9*
COc1ccccc1C1CC(c2cccc(F)c2)=NN1C(=O)CN1CCN(C)CC1 (centres undefined),0.3,98.8*
CCCn1cnnc1C1CCN(C(=O)C2(c3ccccc3)CC2)CC1,1.0,-6.1
Cc1ccc(NCC(O)Cn2c(C)c(C)c3ccccc32)c(C)c1 (centres undefined),-7.6,82.0*
O=C(NCc1ccc(N2CCCCCC2)nc1)C1CCCCC1,1.1,8.3
NC(C(=O)O)c1ccccc1[N+](=O)[O-] (centres undefined),1.8,5.4
O=C(Cc1nc(-c2ccccn2)n[nH]1)Nc1cccc(F)c1,-13.0,99.2*
CC(=O)c1cccc(NS(=O)(=O)c2ccc3[nH]c4c(c3c2)CCCC4)c1,0.5,83.9*
Cc1ccc(NC(=O)c2c(C)c(C)c(C)c(C)c2C)c([N+](=O)[O-])c1,2.6,-4.4
COc1ccc(C2C(C#N)=C(N)N(c3ccc([N+](=O)[O-])cc3)C3=C2C(=O)CCC3)cc1OC (centres undefined),-1.2,10.3
Cc1ccc(S(=O)(=O)N(C)CC2(C)CCOCC2)cc1F,-2.0,-7.9
Cc1cccc(N2COc3ccc(Cl)cc3C2)c1C,-0.2,96.0*
CC(=O)Nc1ccc(N2C(=O)CC(NCCc3ccccn3)C2=O)cc1 (centres undefined),-14.9,54.0*
CCN(CC)c1ccc(C2OCC3(CO2)SC2=NCN(C)CN2C3=O)cc1 (centres undefined),-2.9,14.0
COCCn1cc2c3c(cccc31)CN(C(=O)NCc1ccc(F)cc1)CC2,-1.4,24.6
COc1cccc(C2=N/C(=C\c3coc4ccccc4c3=O)C(=O)O2)c1,-0.8,2.0
O=C(O)c1ccc(N=Cc2cc(Br)ccc2O)cc1,0.7,1.0
COc1ccccc1NC(=O)N1CCN(C2=CC3=NC(C)CN3C=N2)CC1 (centres undefined),-0.1,3.9
Cc1cccc(N2CCN(C(=O)c3ccc4c(c3)NC(=O)c3ccccc3S4)CC2C)c1 (centres undefined),-9.7,100.0*
SMILES,Pf apPOL block,mHTT-CaM PPI inh
CC1Oc2ccccc2OC1C(=O)NC1CCCC(O)C1 (centres undefined),-4.3,-6.0
Cn1cnc2c(sc3nc4c(cc32)COC(C)(C)C4)c1=O,1.0,-1.6
COc1ccc(-c2ccccc2)cc1NCc1cccs1,1.1,55.0*
CNC(=O)N1CCC2(CC1)Nc1cc(F)ccc1-n1cccc12,4.5,36.5
Cc1ccc(-n2c(SCc3cccc([N+](=O)[O-])c3)nc3[nH]ncc3c2=O)cc1Cl,0.3,58.0*
COc1ccc(OC)c(C2C3=C(CC(C)(C)CC3=O)NC3=C2C(=O)c2ccccc23)c1 (centres undefined),-4.7,41.0
CCOc1cc(/C=C2/C=C(c3ccc(C)cc3)OC2=O)ccc1O,8.0,55.0*
COc1cc(/C=C(\C#N)c2[nH]nc(N)c2C#N)ccc1O,10.0,53.7*!
COc1ccc(C)cc1NC(=O)CCC1CCCN(c2cc(NC3CC3)ncn2)C1 (centres undefined),-7.8,10.5
Cc1ccccc1CNC(=O)c1csc(-c2ccc(C)n2C)n1,2.1,82.0*
Cc1cccc(NC(=O)c2c(O)c3cccc4c3n(c2=O)CC4)n1,1.8,-7.0
CN1c2ccccc2C(C)(C)C12C=Cc1cc(Br)cc([N+](=O)[O-])c1O2 (centres undefined),-499.2,x
CC1(C)CC(=O)C2=C(C1)c1c(ccc3ncccc13)NC2c1ccc(Br)cc1 (centres undefined),3.0,25.0
CCc1nc(-c2ccc(C(=O)NC)cc2)no1,-1.7,-1.3
Cc1nnc2sc(SCC(=O)Nc3cccc(C(F)(F)F)c3)nn2c1=O,0.1,99.0*
CCOC(=O)c1cn2nc(OS(C)(=O)=O)cc2nc1C,x,-4.2
COc1cccc(C2C=C(c3ccc(Cl)cc3)Nc3ncnn32)c1OC (centres undefined),-4.9,58.0*
CCOC(=O)/C=C1\CN(Cc2ccccc2)S(=O)(=O)c2ccc(C(F)(F)F)cc21,33.9,20.2
O=C1CCC(=O)N1c1nc2n(n1)C(c1ccccc1)C=C(c1ccc(Cl)cc1)N2 (centres undefined),9.5,77.0*
O=C1Nc2ccc([N+](=O)[O-])cc2C1=Nc1ccc(C(=O)O)cc1,0.5,8.0
CC1(C)CC(=O)C2=C(C1)Nc1ncnn1C2c1ccccc1 (centres undefined),0.0,-2.0
CS(=O)(=O)NC1CC2CC1CN2C(=O)c1ccc(C(F)(F)F)cc1 (centres undefined),0.7,-3.7
C[C@@H]1CC=C[C@H]2[C@H]1C(=O)N(Cc1ccccc1)[C@H]2c1ccc(-c2ccoc2)cc1F,-7.0,60.0*
O=C(NCCCN1CCN(c2cccc(Cl)c2)CC1)C1(n2cccc2)CCCCC1,-13.1,97.7*
O=C(CN1CCN(CC(=O)Nc2ccc(F)c(F)c2)CC1)Nc1ccc(F)cc1,-3.4,-7.0
SMILES,Pf apPOL block,mHTT-CaM PPI inh
CCC1=NN(C(=O)COc2ccc(Cl)c(C)c2)C(O)(C(F)(F)F)C1 (centres undefined),-16.1,94.0*
Fc1ccc(C2=Nc3ccc(F)cc3NC(c3ccccc3)=N2)cc1,-3.1,7.0
Clc1ccc(C2CC(c3ccccc3)Nc3ncnn32)cc1 (centres undefined),-3.8,11.3
O=C(O)C1CSC(c2cccc([N+](=O)[O-])c2)N1 (centres undefined),1.5,4.0
COc1ccc(-c2csc(=Nc3ccccc3)n2CCCN(C)C)cc1,2.3,45.0
O=C(c1ccc(OCC2CCCN(C(=O)c3cccs3)C2)cc1)N1CCCCC1 (centres undefined),-0.8,-8.2
CCOc1cc(CN2CCCC2c2cc(C)on2)ccc1OC(C)C (centres undefined),-2.4,2.1
CC(C)c1ccc(OCC(=O)Nc2nnc(-c3ccc(Br)o3)o2)cc1,36.6,52.3*
CCN(CC)S(=O)(=O)c1ccc(Cl)c(C(=O)NCC(=O)O)c1,-1.2,1.6
CCc1nc2nc(C)cc(N3CCN(c4ccc(C)cc4C)CC3)n2n1,-7.5,63.4*
COc1ccccc1CN1CCc2nc(Nc3ccccc3OC)ncc2C1,-0.9,20.7
Oc1ccccc1N=Cc1c(Cl)cccc1Cl,-5.2,12.0
N=C1NC(=O)C(CC(=O)Nc2ccc(Cl)cc2)S1 (centres undefined),-2.5,-5.0
COc1ccc(/C=C2/N=C(c3cccc(Cl)c3Cl)OC2=O)c(OC)c1OC,-2.6,0.0
O=C1CCCC2=C1C(c1cc([N+](=O)[O-])ccc1O)C1=C(CCCC1=O)N2,-7.7,-1.0
Cc1ccc(NC(=O)C2CCCN(c3nnc4cccc(C)n34)C2)cc1F (centres undefined),-3.2,52.7*
O=C(Nc1nnc(Cc2ccc(Cl)cc2Cl)s1)c1ccc(F)cc1,1.1,-2.7

# Assay outcomes deposited in PubChem BioAssay by University of Kansas High Throughput Screening Laboratory.
